Results filed as inconclusive are left out. Active and inactive are the calls of the source. How the source made its calls: active means hit-call score of the fitted dose curve at least 0.9, where 1 is the maximum; inconclusive means response in the unintended direction; inactive means score below 0.9.

Read-out in this assay: ABC Transporter (ABCB1), ABCB1 (gene 5243)
The assay can be described thus: CLD_ABCB1_6hr: CellzDirect (CLD) Gene Expression Assay for ABC Transporter (ABCB1) at 6 hours (AID 2283659).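 Further: hits raise ABCB1 transcript above the DMSO vehicle baseline.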 The protocol: CLD_6hr is a cell-based, multiplexed-readout assay that uses hepatocyte, a human liver primary cell, with measurements taken at 6 hours after chemical dosing in a 96-well plate.CLD_ABCB1_6hr is one of 16 assay component(s) measured or calculated from the CLD_6hr assay. It is designed to make measurements of mRNA induction, a form of inducible reporter, as detected with chemiluminescence signals by Quantitative Nuclease Protection Assay (qNPA) technology.Data from the assay component CLD_ABCB1_6hr was analyzed at the endpoint, CLD_ABCB1_6hr, in the positive analysis fitting direction relative to DMSO as the negative control and baseline of activity. Using a type of inducible reporter, gain-of-signal activity can be used to understand changes in the reporter gene as they relate to the gene ABCB1. Furthermore, this assay endpoint can be referred to as a primary readout. To generalize the intended target to other relatable targets, this assay endpoint is annotated to the transporter intended target family, where subfamily is ABC transporter.
Human hepatocyte cultures were treated daily for two consecutive days with fresh dosing solutions containing appropriate concentrations of the 320 ToxCast chemicals (chemical identities were blinded to CellzDirect and other ToxCast collaborators), vehicle control (0.2% DMSO), and positive control inducers as summarized in Table 1. Due to the large number of treatment groups and chemicals examined, the ToxCast chemicals were divided into two groups (spanning two independent cultures of hepatocytes from separate donor preparations (Hu778: ToxCast plates 1 and 2; Hu776: ToxCast plates 3 and 4). Each preparation of human hepatocyte cultures was treated with respective vehicle control, medium only control, set of six positive controls/reference chemicals for the five hepatic receptor pathways, and a subset of eight of the ToxCast chemicals (indoxacarb, pyrithiobac-sodium, norflurazon, cyhalofop-butyl, methomyl, thiram, acetochlor, and propiconazole). These replicate data, coupled with internal replicates designed within the blinded ToxCast chemical library, provided additional data to evaluate interindividual differences between hepatocyte preparations and their potential impact on chemical profiles.Cell morphology and integrity were evaluated using phase-contrast microscopy as an indicator of hepatocyte cell health (Tyson & Green, 1987). Cultures for each treatment group (i.e., media, vehicle [0.2% DMSO], positive control inducers [multiple concentrations], and the ToxCast chemicals [multiple concentrations]) were observed and cell morphology was assessed relative to vehicle control cultures at each harvest time point (0, 6, 24, or 48 h). […] Images were evaluated at the conclusion of the study to assess changes in cell integrity and account for the effects of chemical exposure on uncharacteristic changes in concentration-dependent gene expression profiles. The results from these determinations of apparent cytotoxicity were annotated (yes/no) alongside the corresponding qNPA data for reference.At the conclusion of each treatment period, hepatocyte cultures (96-well) were washed with 1 volume of HBSS, lysed by addition of 25 ul ArrayPlate lysis buffer (HTG, Tucson, AZ), and 70 ul/well of Denaturation Oil, denatured by incubation at 95C for 10 min, and frozen at approximately -70C until analysis by nuclease protection assay (qNPA) (Roberts et al., 2007). For qNPA analysis, cell lysates were thawed at 50C for approximately 30 min, qNPA probes were added, and samples were incubated at 95C for 10 min to begin the detection process by denaturing the target RNA, dissociating the duplexes and secondary structure hybridization. At the conclusion of the hybridization period, S1 nuclease reagent was added to each sample to digest all nonprotected nucleotides at 50C for 60-90 min. […]
For `CCC(O)=C1C(=O)CC(C(=O)O)CC1=O` (stereo not given), the result was inactive.
On to `COCCO`, for which the call was inactive.
With `CCCN(CCC)c1c([N+](=O)[O-])cc(C(F)(F)F)c(N)c1[N+](=O)[O-]`, the result was inactive.
With `CCOC(=O)NCCOc1ccc(Oc2ccccc2)cc1`, the call was inactive.
Turning to `C#CCOC(=O)[C@@H](C)Oc1ccc(Oc2ncc(Cl)cc2F)cc1`, the call was inactive.
On to `C=CCOC(Cn1ccnc1)c1ccc(Cl)cc1Cl` (stereo not given), for which the molecule was called inactive.
Turning to `CC(C)(c1ccc(O)cc1)c1ccc(O)cc1`, the result was inactive.
As for `COC(=O)c1ccc(I)cc1S(=O)(=O)NC(=O)Nc1nc(C)nc(OC)n1`, the result was inactive.
As for `CC(C)(C)[C@@H](O)[C@@H](Cc1ccc(Cl)cc1)n1cncn1`, the call was inactive.
On to `O=C(Nc1ccc([N+](=O)[O-])cc1Cl)c1cc(Cl)ccc1O`, for which the molecule was called inactive.
Turning to `CCCCC(CC)CN1C(=O)C2C3C=CC(C3)C2C1=O` (stereo not given), the molecule was called inactive.
In the case of `CSC(=O)c1cccc2nnsc12`, the molecule was called inactive.
In the case of `CCN(CC)C(=O)c1cccc(C)c1`, the call was inactive.
`COc1c(Cl)ccc(Cl)c1C(=O)O`: the molecule was called inactive.
Take `CCNc1nc(N)nc(Cl)n1`: the molecule was called inactive.
Regarding `CCCCC(CC)COC(=O)c1ccccc1C(=O)O` (stereo not given), the molecule was called inactive.
On to `Oc1ccc(C(c2ccc(O)cc2)C(Cl)(Cl)Cl)cc1`, for which the result was inactive.
Turning to `CCCOC(=O)NCCCN(C)C`, the result was inactive.
On to `COc1nc(C)nc(NC(=O)NS(=O)(=O)c2ccccc2OCCCl)n1`, for which the result was inactive.
With `S=C(S)NCCNC(=S)S.[Mn+2].[S-]C([S-])=NCCN=C([S-])[S-].[Zn+2]`, the call was inactive.
The entry for `c1ccc2[nH]c(-c3cscn3)nc2c1` is “inactive”; for `CCOC(=O)COc1cc(-n2ncc(C(F)(F)F)c(C)c2=O)c(F)cc1Cl` it is “inactive”.
In the case of `CCCCCOC(=O)COc1cc(N2C(=O)C3=C(CCCC3)C2=O)c(F)cc1Cl`, the molecule was classed as inactive.
Regarding `N#CSCSc1nc2ccccc2s1`, the molecule was called inactive.
With `CCCN(CCC)C(=O)SCC`, the result was inactive.
Regarding `COC(=O)c1ccc(CNS(C)(=O)=O)cc1S(=O)(=O)NC(=O)Nc1nc(OC)cc(OC)n1`, the outcome was inactive.
`CCOC(=O)[C@H](C)Oc1ccc(Oc2nc3ccc(Cl)cc3o2)cc1`: the result was inactive.
The value for `CN(C)C(=O)Nc1ccc(Cl)c(Cl)c1` was “inactive”; that for `CCC(C)OC(=O)N1CCCCC1CCO` (stereo not given) was “inactive”; that for `CCCOC(=O)c1ccc(C(=O)OCCC)nc1` was “inactive”.
For the molecule `COC(=O)CSc1cc(N=c2sc(=O)n3n2CCCC3)c(F)cc1Cl`, the molecule was classed as inactive.
On to `CCOC(=O)C(C)Oc1ccc(Oc2nc3ccc(Cl)cc3o2)cc1` (stereo not given), for which the molecule was classed as inactive.
The value for `COC(=O)c1ccccc1C(=O)O` was “inactive”; that for `CCCCOC(=O)[C@@H](C)Oc1ccc(Oc2ccc(C(F)(F)F)cn2)cc1` was “inactive”.
The value for `CCCCCCC(C)OC(=O)COc1nc(F)c(Cl)c(N)c1Cl` (stereo not given) was “inactive”.

The record behind these values is PubChem BioAssay (EPA / NIEHS).
